VP16 counter – inhibits Gal4-VP16 luciferase reporter, ROR gamma counter-screen; Potency, µM (titrated, usually from 53.6 µM), for inactives: at the top dose activity, negative = inhibition, hits mostly inhibitors; hit rate 3.5% among 310,000; Drosophila S2 Gal4-VP16 UAS-luciferase, luminescence, 20 h; AID 2546;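 note: Gal4-VP16 expression switched on by copper sulfate through the metallothionein promoter; % is set by controls: 0 for no effect and ±100 for the full control effect; nearly all actives have a fitted effect of over 50% in size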
HepG2 tox – counter-screen for TGF-b inhibitors: cytotoxicity in HepG2 cells; Potency, µM (series often up to 46.1 µM), for inactives: at the top dose activity change, negative = cytotoxicity, usual class: cytotoxic; AID 588856; HepG2 CAGA-GFP viability, ATP luminescence, 18 h; hit rate 0.76% among 410,000
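CellTiter-Glo luminescence gave cytotoxicity after 18 hours at 37 degrees C. The cells were HepG2 CAGA-GFP in 1% FBS DMEM, stimulated with 500 pg/mL TGF-beta after compound addition. %Activity was normalised to no-cell wells (complete cell-killing) and DMSO (no toxicity), and curves were fitted and classified.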
TGFb inhibitor – inhibitors of TGF-b signaling. HepG2 CAGA-GFP TGF-b/SMAD3 reporter, GFP fluorescence, 18 h; TGF-beta stimulated, 500 pg/mL final. Potency, µM (titrated, usually from 46.1 µM), for the others: at the highest dose activity, negative = inhibition, usual class: inhibitors. hit rate 1.2% among 410,000. AID 588855; note: % is set by controls: 0 for no effect and ±100 for the full control effect; nearly all actives have a fitted effect of over 65% in size
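Inhibition was scored as loss of TGF-beta-induced (500 pg/mL final, 18 hours, 37 degrees C) GFP in HEPG2 cells carrying a CAGA-GFP reporter, in DMEM with 1% FBS. Well GFP was summed per cell; Activity was normalised to unstimulated and stimulated DMSO wells, then concentration-response fitting.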
ATXN viability – reduces viability in counter-screen for ATXN expression inhibitors; S2 cells (HEK-293 line with an ATXN2-luciferase reporter) viability, CellTiter-Fluor protease fluorescence, 24 h; hit rate 0.49% among 400,000; Potency, µM (top dose mostly 56.7 µM), hits mostly cytotoxic; note: nearly all actives have a fitted effect of over 40% in size
ATXN2 expr inh – inhibitors of ATXN2 expression | HEK-293 ATXN2-luciferase reporter, luminescence, 24 h | Potency, µM (highest dose often 57 µM), without a hit: at the highest dose activity change, negative = inhibition, actives largely listed as inhibitors | hit rate 0.72% among 360,000 | AID 1745845; note: % is set by controls: 0 for no effect and ±100 for the full control effect; nearly all actives have a fitted effect of over 55% in size
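qHTS (up to 57 uM final) was run with 24 h compound exposure of reporter cells at 37 °C. Each well was multiplexed: SteadyGlo luminescence measured ATXN2-luciferase expression after a fluorogenic Gly-Phe-AFC viability readout (25 uM final).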
RORgamma inh – inhibitors of mouse ROR gamma transcriptional activity; P51450; Drosophila S2 Gal4-RORgamma UAS-luciferase reporter, 20 h; Potency, µM (highest dose often 53.6 µM), without a hit: at the highest dose activity change, negative = inhibition, hits mostly inhibitors; hit rate 5.4% among 310,000; AID 2551; note: % is set by controls: 0 for no effect and ±100 for the full control effect; nearly all actives have a fitted effect of over 60% in size
Target sequence (P51450 whole entry, looked up, the tested form may be a part): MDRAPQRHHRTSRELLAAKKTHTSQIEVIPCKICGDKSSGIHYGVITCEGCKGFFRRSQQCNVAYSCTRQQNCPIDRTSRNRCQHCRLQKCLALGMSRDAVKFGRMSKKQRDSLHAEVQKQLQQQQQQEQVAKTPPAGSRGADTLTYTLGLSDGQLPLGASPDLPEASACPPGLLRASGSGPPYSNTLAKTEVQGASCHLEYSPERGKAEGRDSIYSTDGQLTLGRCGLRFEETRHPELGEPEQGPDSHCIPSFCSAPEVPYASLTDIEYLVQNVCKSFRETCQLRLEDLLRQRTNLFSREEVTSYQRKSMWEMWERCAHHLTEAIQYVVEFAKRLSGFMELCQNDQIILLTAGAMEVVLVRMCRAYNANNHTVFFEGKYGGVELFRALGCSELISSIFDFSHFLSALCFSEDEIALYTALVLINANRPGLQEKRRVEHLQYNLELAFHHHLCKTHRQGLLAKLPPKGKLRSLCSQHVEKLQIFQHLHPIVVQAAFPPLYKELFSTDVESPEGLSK
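Read-out: Photinus luciferase luminescence; inhibitors lower reporter signal. Insect Schneider cells with Gal4-ROR gamma fusion under metallothionein promoter, UAS reporter; 700 uM final copper sulfate induction, 20 hr, ambient temperature.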
* hit, by the source's call; i = inactive; ? = inconclusive; · = not tested or not shown; ! = not active in a repeat; [ ] = another dose, or the depositor's remark. This is a sample that favours compounds with a hit; in the whole collection about 6.3% have one here. Calls come from the whole dose curve; as a rule, active = well fitted curve in the direction sought with a large enough effect; inconclusive = small, poorly fitted or top-dose-only effect, or another doubt; inactive = no such curve, though single readings can be large; an effect the other way counts as inactive or inconclusive. Potency is the fitted concentration of half-maximal effect.

SMILES | VP16 counter | HepG2 tox | TGFb inhibitor | ATXN viability | ATXN2 expr inh | RORgamma inh
CCCCn1c(=N)n(CCOc2ccccc2OC)c2ccccc21 | · | -59.0% | 10µM* | · | · | ·
CCOC(=O)C1CCN(C2=C(NS(=O)(=O)c3ccc(Br)cc3)C(=O)c3ccccc3C2=O)CC1 | -0.1% | -100.9% | 17.8µM* | 17.8µM* | · | -3.6%
COc1cc2c(cc1OC)C(c1cc(Br)ccc1F)N(C(=O)CCl)CC2 (configuration not stated) | ? | -106.3% | ? | ? | · | 7.94µM*
Cc1ccc(/C=C2/Sc3ccccc3N(CC(=O)NCC3CCCO3)C2=O)cc1 (configuration not stated) | -0.7% | -12.3% | -0.2% | ? | -19.6% | 6.0%
COc1c(C)cnc(Cn2cnc3c(Cl)nc(N)nc32)c1C | · | · | · | · | 0.193µM* | ·
COc1ccc(S(=O)(=O)Nc2cccc(S(=O)(=O)N(C)C)c2)cc1[N+](=O)[O-] | · | -0.6% | 11.2% | i | · | ·
CC1CN(S(=O)(=O)c2cccc(C(=O)OC/C(O)=C(\C#N)c3nc4ccccc4[nH]3)c2)CC(C)O1 (configuration not stated) | ? | -47.6% | ? | ? | 2.0% | 11.2µM*
Cc1ccc(C(=O)N(Nc2nc3ccccc3s2)C(=O)c2ccc(C)cc2)cc1 | 11.2µM* | -30.5% | -17.1% | i | -24.6% | 8.91µM*
Cc1ccc(C(C)C)c(OCCNC(=S)Nc2cccc3ccccc23)c1 | 3.16µM* | -35.6% | ? | i | -28.2% | 1.26µM*
Cc1cccc(-c2noc(-c3cc4ccccc4oc3=O)n2)c1 | ? | -6.2% | -4.0% | i | 46.3% | 0.891µM*
Cc1c(C(=O)OCC(=O)NCCN2C(=O)CSC2=O)cccc1[N+](=O)[O-] | · | 2.7% | 0.4% | i | 13.9% | ·
O=C(Nc1nccs1)c1cn(-c2ccccc2)nc1-c1ccncc1 | 0.2% | -25.8% | -26.4% | i | -11.9% | -33.1%
CCN1CCN(C2=C(NS(=O)(=O)c3ccc(Br)cc3)C(=O)c3ccccc3C2=O)CC1 | ? | 17.8µM* | 12.6µM* | ? | · | ?
COc1ccc(CNC(=S)Nc2cccc(Cl)c2)cc1 | · | -27.7% | -28.0% | i | · | ·
C/C(=N\NC(=S)NC(C)C)c1ccc(Cl)s1 | ? | -32.0% | ? | i | 18.5% | 1.12µM*
Cc1cc(C)c2sc(NC(=O)c3ccc(S(=O)(=O)N4CCOCC4)cc3)nc2c1 | · | -13.3% | 0.4% | i | 4.9% | ·
CC(C)(C)OC(=O)N1CCC(c2c(C(=O)N3CCN(Cc4ccccc4)CC3)cnn2-c2cccc(Cl)c2)CC1 | · | -1.4% | -10.8% | · | · | ·
Cc1cc(Br)cc2c1N(Cc1ccccc1OC(C)C)C(=O)C2=O | · | 10µM* | · | · | · | ·
O=C1NC[C@@H](CCCCN2C[C@H](Cc3ccc(O)cc3)N(CCC3CCCCC3)C(=O)C2=O)N(CCC2CCCCC2)C1=O | · | · | · | ? | -21.7% | ·
N#Cc1ccc(NC(=O)Nc2ccccc2Br)c2n[nH]nc12 | · | · | · | · | 8.2% | ·
N#C/C(=C\Nc1ccc2c(c1)OCCO2)c1nc2ccccc2[nH]1 | 5.01µM* | -15.6% | ? | i | 7.2% | 3.16µM*
CCOc1cccc(/C=N/NC(=S)Nc2ccccc2[N+](=O)[O-])c1O | 11.2µM* | -47.1% | ? | ? | · | 5.01µM*
C=CCOc1c(CNc2cccc(C(=O)O)c2)cccc1OCC | 13.2% | 6.0% | 0.2% | i | 6.6% | 4.0%
CCOc1cc(NS(=O)(=O)CC)c(OCC)cc1NC(=O)c1ccco1 | 16.6% | -25.6% | 5.3% | i | 4.0% | ?
CCC(NC(=O)c1ccc2nc(Cc3ccc(OC)cc3)oc2c1)c1ccncc1 (configuration not stated) | ? | -46.3% | ? | i | · | 21.6%
SMILES | VP16 counter | HepG2 tox | TGFb inhibitor | ATXN viability | ATXN2 expr inh | RORgamma inh
Fc1cccc2sc(Nc3nc4cc5c(cc4s3)OCO5)nc12 | 7.08µM* | -1.5% | ? | ? | 163.0% | 6.31µM*
CCCn1c(-c2ccc(F)cc2)nc2c(NCCCN3CCOCC3)nc(C)nc21 | -0.8% | · | · | · | · | -36.6%
CCOc1ccccc1NC(=S)N1CCN(c2nc(-c3cccc(OC)c3)cs2)CC1 | 7.94µM* | -2.7% | -28.7% | i | · | 3.98µM*
NC(=S)n1[nH]c(-c2ccc([N+](=O)[O-])cc2)c(N=Nc2ccccc2[N+](=O)[O-])c1=O | -13.2% | -0.8% | -12.1% | i | ? | ?
CCOc1ccc(NC(=O)CN(C)C(=O)CCNC(=O)c2ccco2)cc1OCC | · | -2.4% | 6.6% | i | 1.3% | ·
Cc1ccc(C(=O)c2cn(CC(=O)Nc3ccc(C)cc3Cl)c3nc(C)ccc3c2=O)cc1 | · | -0.6% | -0.5% | i | 2.4% | ·
COc1cccc(-c2nnc(-c3ccc(C)o3)o2)c1 | ? | -16.4% | 4.6% | i | 0.8% | 11.2µM*
Cc1nc(-c2ccc(S(=O)(=O)N3CCN(c4cccc(C(F)(F)F)c4)CC3)cc2)co1 | · | -4.1% | -13.3% | i | -11.7% | ·
Cn1c(Nc2ccc(C(F)(F)F)cc2)nc2cc(Oc3ccnc(-c4ncc(C(F)(F)F)[nH]4)c3)ccc21 | · | · | · | · | -19.0% | ·
COc1ccc(CNS(=O)(=O)c2cc(C(=O)Nc3cc(Cl)cc(Cl)c3)ccc2F)cc1 | · | 10µM* | 7.08µM* | · | · | ·
CCCCCCn1cc(CN2CC(N3CCSCC3)CS2(=O)=O)nn1 (configuration not stated) | · | · | · | i | -4.6% | ·
O=C1CN(C(=O)COc2ccc(Cl)cc2)C(c2ccccc2)c2cc(Br)ccc2N1 (configuration not stated) | · | -18.0% | ? | ? | ? | ·
COc1ccc(-c2oc3ccccc3c(=O)c2OC(C)=O)cc1 | ? | -18.6% | ? | · | -21.9% | 7.08µM*
COC(=O)[C@@H]1CCCN1Cc1ccc2c(c1)CN(Cc1ccccc1C)CCO2 | · | · | · | i | · | ·
COc1ccc(Br)cc1/C=N/n1c(C)nc2ccccc2c1=O | -0.4% | -4.5% | 5.0% | i | -14.1% | 17.0%
O=[N+]([O-])c1cc(/C=N/Nc2nc3ccccc3[nH]2)c(O)cc1O | 3.16µM* | -11.2% | ? | i | -19.6% | 3.55µM*
CCOc1ccc(N2C(=O)c3[nH]nc(-c4ccc(OC)cc4)c3C2c2cccs2)cc1 (configuration not stated) | · | -28.3% | ? | 17.8µM* | ? | ·
O=C(c1ccc(F)cc1)C1CCN(CCn2c(=S)[nH]c3ccccc3c2=O)CC1 | 14.1µM*! | · | · | i | ? | 7.94µM*!
COc1ccc2c(c1)-c1c(ssc1=S)C(C)(C)N2C(=O)CSC1=NCCS1 | -4.5%[0.365 µM] | -28.3% | -4.5% | i | -16.0% | ?
COc1cc(-c2nc3nc(C)cc(C)n3c2Nc2ccc(Cl)cc2)ccc1O | · | -40.3% | 12.6µM* | · | · | ·
CC(=O)CC1(OC(C)=O)C(=O)N(C)c2ccccc21 (configuration not stated) | 14.1µM* | -33.2% | ? | i | -2.4% | 6.31µM*
